# Experimental data published in PubChem BioAssay (NCATS).
# Several values for one entry are separate records, joined by “and”; a condition that tells them apart may be missing. Equal values may be shown once. Inconclusive results are not listed. A call without a number means that no potency is given here. Some compounds were tested as several samples or in several runs, with calls that do not always agree. Activity calls are given as the source filed them. The call rests on the fitted dose curve; in most records, active means well fitted curve in the direction sought with a large enough effect; inconclusive means small, poorly fitted or top-dose-only effect, or another doubt; inactive means no such curve, though single readings can be large; an effect the other way counts as inactive or inconclusive.
# Columns and labels:
# [1] = qHTS assay for measurement of the activity of small molecule inhibitors on Zika virus induced Caspase-3 activity in human astrocytoma cells (AID 1224859)
# In short: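 Percent inhibition of virus-induced caspase-3/7 signal is calculated against uninfected and ZIKV-infected control cells. Cells are SNB-19, infected at 2 FFU/cell for 6 h after 1 h compound exposure.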
# [2] = P-glycoprotein substrates identified in KB-8-5-11 adenocarcinoma cell line, qHTS therapeutic library screen (AID 1346987); further: nearly all actives have a fitted effect of over 65% in size; further: potency means the concentration at half of the fitted maximal effect
# In short: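 Human cervical adenocarcinoma KB-8-5-11 cells, selected in colchicine to over-express P-gp and assayed without it, were exposed for 72 h to titrated compounds. An ATP-based luminescent viability signal gave AC50.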
# [3] = qHTS of pediatric cancer cell lines to identify multiple opportunities for drug repurposing: Primary screen for TC32 cells (AID 1347089); further: nearly all actives have a fitted effect of over 60% in size; further: potency means the concentration at half of the fitted maximal effect
# In short: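 In the primary qHTS, MIPE compounds were tested at 11 concentrations (0.78 nM to 46 µM) and NPC compounds at 8 (0.59 nM to 46 µM) on TC32 cells for 48 h. CellTiter-Glo luminescence gave viability.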
# [4] = qHTS of pediatric cancer cell lines to identify multiple opportunities for drug repurposing: Primary screen for DAOY cells (AID 1347090); further: nearly all actives have a fitted effect of over 55% in size; further: potency means the concentration at half of the fitted maximal effect
# In short: (§1)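 Viability measured as metabolically active cells via CellTiter-Glo luminescence following 48 hours of compound exposure, 11-point dilutions in confirmatory testing. 500-1,000 cells/well plated 5 hours before dosing; controls were DMSO and 2.3 µM bortezomib.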
# [5] = qHTS of pediatric cancer cell lines to identify multiple opportunities for drug repurposing: Primary screen for SJ-GBM2 cells (AID 1347091); further: potency means the concentration at half of the fitted maximal effect
# In short: as §1
# [6] = NS1 protein of Zika virus - qHTS assay to identify small molecule inhibitors in human HEK 293 cells (AID 1347053); further: nearly all actives have a fitted effect of over 55% in size; further: potency means the concentration at half of the fitted maximal effect
# In short: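 Readout was TR-FRET using paired anti-NS1 antibodies after 24 h infection of HEK 293 cells with ZIKV MR766 (MOI = 0.5). Compound preceded virus by 1 h; reduced signal reflects lower NS1 expression.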
# [7] = qHTS Screen of the MIPE 4.0 Collection Against Ewings Sarcoma (RDES) (AID 1259252); further: potency means the concentration at half of the fitted maximal effect; nearly all actives have a fitted effect of over 35% in size
# In short: (§2)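 Dose series incubated 48 h with cells in RPMI plus 5% FBS, glutamine and penicillin/streptomycin; cell viability then quantified via CellTiter-Glo.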
# [8] = qHTS Screen of the MIPE 4.0 Collection Against Ewings Sarcoma (TC71) (AID 1259253); further: potency means the concentration at half of the fitted maximal effect; nearly all actives have a fitted effect of over 40% in size
# In short: as §2
# [9] = qHTS Screen of the MIPE 4.0 Collection Against Ewings Sarcoma (EW8) (AID 1259255); further: potency means the concentration at half of the fitted maximal effect; nearly all actives have a fitted effect of over 35% in size
# In short: as §2
# [10] = qHTS Screen of the MIPE 4.0 Collection Against Ewings Sarcoma (TC32) (AID 1259256); further: potency means the concentration at half of the fitted maximal effect; nearly all actives have a fitted effect of over 45% in size
# In short: as §2
# [11] = Identifying Small Molecule Inhibitors of Pancreatic Cancer Stem Cells (Panc1, Spheroid) (AID 1259359); conditions: Panc1 spheroid cancer stem cell viability;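 further: potency means the concentration at half of the fitted maximal effect; compound exposure lasted 48 h before reading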
# In short: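 After a 4 h attachment period, compounds were pinned into wells and cultures held 48 h under standard incubator conditions. Viability was then measured as CellTiter-Glo luminescence following 10 min at room temperature.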
compound,measurement,setting,value
C[C@H](NC(=O)c1sccc1OCc1ccc(Cl)cc1)c1ccccc1,Potency,[1],inactive
same,Potency,[2],14.8 µM (active)
same,Potency,[3],inactive
same,Potency,[4],18.7 µM (active)
same,Potency,[5],inactive
O=C(Nc1ccccc1Br)N[C@@H]1CCN(c2ccc(C(F)(F)F)cn2)C1,Potency,[1],inactive
same,Potency,[6],inactive
same,Potency,[3],inactive
same,Potency,[4],11.8 µM (active)
COc1ccc2c(Oc3ccc(NC(=O)c4c(C)n(CC(C)(C)O)n(-c5ccccc5)c4=O)cc3F)ccnc2c1,Potency,[1],inactive
same,Potency,[6],inactive
same,Potency,[3],inactive
same,Potency,[5],0.059 µM (active)
Clc1cc(Cl)cc(CNc2ncncc2-c2ccc3c(c2)OCO3)c1,Potency,[1],inactive
same,Potency,[2],13.2 µM (active)
same,Potency,[6],18.7 µM (active)
same,Potency,[3],inactive
same,Potency,[5],18.7 µM (active)
Cc1ccc(C(C)(O)c2nc3ccccc3s2)c(C)c1 (stereo not given),Potency,[1],inactive
same,Potency,[2],inactive
same,Potency,[6],inactive
same,Potency,[3],inactive
same,Potency,[5],3.32 µM (active)
CC(C)n1nc(-c2ccc3oc(N)nc3c2)c2c(N)ncnc21,Potency,[1],inactive
same,Potency,[2],1.3 nM (active) and 32.6 nM (active)
same,Potency,[6],0.0209 µM (active)
same,Potency,[3],0.0117 µM (active)
same,Potency,[4],0.0148 µM (active)
same,Potency,[5],0.0019 µM (active)
NC(=O)NN=Cc1ccc([N+](=O)[O-])o1,Potency,[1],inactive
same,Potency,[2],inactive
same,Potency,[6],inactive
same,Potency,[3],inactive
same,Potency,[4],inactive
same,Potency,[5],inactive
COc1ccc(C2CC(c3ccccc3)=NN2c2ccc(S(N)(=O)=O)cc2)cc1 (stereo not given),Potency,[1],inactive
same,Potency,[3],inactive
same,Potency,[4],inactive
CC(C)C[C@H](CC(=O)O)C(=O)N[C@@H](Cc1c[nH]c2ccccc12)C(=O)N[C@@H](C)c1ccccc1,Potency,[1],inactive
same,Potency,[2],inactive
same,Potency,[6],inactive
same,Potency,[3],inactive
same,Potency,[4],inactive
same,Potency,[5],3.72 µM (active)
COCCOc1nc(-c2ccc(Cl)c(Cl)c2)n(-c2ccc(NC(=O)CCl)cc2)n1,Potency,[1],inactive
same,Potency,[2],inactive and 14.6 µM (active)
same,Potency,[3],inactive
same,Potency,[5],16.6 µM (active)
c1cc(-c2sc(-c3ccncc3)c(-c3ccncc3)c2-c2ccncc2)ccn1,Potency,[1],inactive
same,Potency,[2],inactive
same,Potency,[6],inactive
same,Potency,[3],inactive
same,Potency,[5],inactive
O=C1C(Cl)=C(NCCN2CCOCC2)C(=O)c2ncccc21,Potency,[7],8.33 µM (active)
same,Potency,[8],6.62 µM (active)
same,Potency,[9],3.72 µM (active)
same,Potency,[10],2.64 µM (active)
same,Potency,[11],3.72 µM (active)
same,Potency,[2],20.9 µM (active)
same,Potency,[6],9.35 µM (active)
same,Potency,[4],11.8 µM (active)
same,Potency,[5],6.62 µM (active)
CS(=O)(=O)N(Cc1ccco1)CC(O)Cn1c2ccccc2c2ccccc21 (stereo not given),Potency,[1],inactive
same,Potency,[4],inactive
O=C(NOCC(O)CO)c1cc(Br)c(F)c(F)c1Nc1ccc(I)cc1F (stereo not given),Potency,[1],inactive
same,Potency,[2],inactive
same,Potency,[6],inactive
same,Potency,[3],inactive
same,Potency,[4],14.8 µM (active)
same,Potency,[5],inactive
CC(C)C(=O)Nc1ncc(-c2cc(C(F)F)nn2-c2c(Cl)cccc2Cl)s1,Potency,[1],inactive
same,Potency,[2],23.1 µM (active)
same,Potency,[6],13.2 µM (active)
same,Potency,[3],inactive
same,Potency,[5],20.9 µM (active)
CNC1CCC(N(Cc2cccc(-c3ccncc3)c2)C(=O)c2sc3c(F)ccc(F)c3c2Cl)CC1 (stereo not given),Potency,[1],inactive
same,Potency,[6],10.5 µM (active)
same,Potency,[3],inactive
O=C1NC(=O)C(=Cc2cccc(C(F)(F)F)c2)S1,Potency,[1],inactive
same,Potency,[6],inactive
same,Potency,[3],inactive
CN(C)Cc1cccc(N=C(c2ccccc2)c2c(O)[nH]c3cc(C(=O)N(C)C)ccc23)c1,Potency,[1],inactive
same,Potency,[6],inactive
same,Potency,[3],inactive
same,Potency,[4],2.96 µM (active)
same,Potency,[5],18.7 µM (active)
CN1C[C@H]2c3ccccc3Oc3ccc(Cl)cc3[C@@H]2C1,Potency,[2],inactive
same,Potency,[3],inactive
same,Potency,[4],inactive
same,Potency,[5],inactive
